Measured values reported in PubChem BioAssay AID1272365 (Small Molecule Screening Facility, UW Madison, 2018).
Where “and” joins values, the source holds several entries; their conditions need not be identical. Equal values may be shown once. In all, about 430,000 compounds went through this assay and about 2,600 (0.6%) were called active. The sample holds actives, similar compounds and a random draw of the others, so the mix is not that of the screen. Cut-off read from the data, not from the text of the source: active = inhibition mostly above about 37% (no sharp cut-off); inactive = mostly below about 20%.

Test system: PriA–SSB C-terminal tail interaction (Klebsiella pneumoniae)
Assay: inhibitors of Klebsiella pneumoniae PriA binding to SSB C-terminal tail, primary screen, biochemical, AlphaScreen (AID 1272365);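 note: plate controls were negative control peptide for no effect and reference peptide for full effect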
Settings: AlphaScreen SSBct-PriA binding, biotinylated peptide; at 33 µM, stronger effect = higher value

Row | Structure (SMILES) | inhibition
1 | Cc1ccc2cc(CCNC(=O)c3c(-c4ccccc4Cl)noc3C)c(=O)[nH]c2c1 | 4.89% (inactive)
2 | COC(=O)c1c(NC(=O)c2cc(C)no2)sc2c1CCCC2 | 0% (inactive)
3 | O=c1c2cc(-c3cccs3)nn2cnn1Cc1nc(-c2ccc(OCc3ccccc3)cc2)no1 | -16% (inactive)
4 | Cc1ccc(NC(=O)COC(=O)CCc2nc3ccccc3n2-c2ccccc2)c(C)c1 | 4.81% (inactive)
5 | CCC(=O)Nc1ccc(-c2nc3ccccc3o2)cc1 | -11% (inactive)
6 | CS(=O)(=O)N1CCCC1C(=O)Nc1nc2c(F)cc(F)cc2s1 (stereo unspecified) | 5% (inactive)
7 | COc1cc(/C=C2\Oc3cc(OCC(=O)O)ccc3C2=O)cc(OC)c1OC | -2% (inactive)
8 | CS(=O)(=O)N1CCCCC1C(=O)Nc1nc(-c2ccccn2)cs1 (stereo unspecified) | 79% (active)
9 | CCn1nccc1C(=O)Nc1ccc(S(=O)(=O)NC23CC4CC(CC(C4)C2)C3)cc1 | -2.71% (inactive)
10 | Cc1onc(-c2ccccc2Cl)c1C(=O)NCCn1ccc2ccccc21 | 5% (inactive) and 69.4% (active)
11 | COc1ccc(NC(=O)COC(=O)Cn2c(C)nc3ccccc32)cc1OC | -8.33% (inactive)
12 | NS(=O)(=O)c1ccc(CCNC(=O)C(=O)Nc2nc3ccccc3s2)cc1 | -20% (inactive)
13 | COc1ccc2cc(C(=O)N(CCc3cccs3)C3CC3)[nH]c2c1 | -1% (inactive)
14 | COc1ccc(-n2nnc(C(=O)OCc3ccccc3C)c2C)cc1 | -5% (inactive)
15 | CCN(c1ccc(NC(=O)COC(=O)CCc2nc3ccccc3n2-c2ccccc2)cc1)C(C)C | 55.2% (active)
16 | CS(=O)(=O)Nc1c(Cl)c(Cl)c(Cl)c(Cl)c1Cl | 3% (inactive)
17 | O=S(=O)(Nc1ccc(Nc2ccc(-n3cccn3)nn2)cc1)c1ccccc1Cl | 100% (active)
18 | O=C(Nc1ccc2c(c1)OCO2)c1ccc2nccnc2c1 | -19% (inactive)
19 | CSc1ccccc1NC(=O)C(=O)NCCC(O)c1ccc2c(c1)OCO2 (stereo unspecified) | 13% (inactive)
20 | CC(C)c1ccc(/C=C2\CC/C(=C\C=NN(C)C)C2=O)cc1 | 5.12% (inactive)
21 | CC1(C)CC(=O)c2sc(NC(=O)C3CCCCN3S(C)(=O)=O)nc2C1 (stereo unspecified) | -7% (inactive)
22 | Cc1nn(-c2ccc(Nc3ccc(NC(=O)COc4ccccc4)cc3)nn2)c(C)c1C | -7% (inactive)
23 | Cc1onc(-c2ccccc2Cl)c1C(=O)NCCCS(=O)(=O)N1CCN(c2ccccn2)CC1 | -12% (inactive)

Row | Structure (SMILES) | inhibition
24 | Cc1cc(C)cc(NC(=O)N2CCN(c3ccc4nnc(C5CC5)n4n3)CC2)c1 | -16% (inactive)
25 | CC(C)c1cc(=O)n(CC(=O)Nc2ccccc2C#N)cn1 | -2% (inactive)
26 | Cc1ccccc1OCC(=O)NCCCS(=O)(=O)N1CCc2ccccc2C1 | -9% (inactive)
27 | CCc1ccccc1NC(=O)Nc1ccc(Nc2cc(-n3cccn3)ncn2)cc1 | -23% (inactive)
28 | COc1ccc(CCNC(=O)C(=O)Nc2ccc3c(c2)CCCN3C(=O)c2cccs2)cc1 | 1% (inactive)
29 | O=C(Nc1nccs1)C1CCCN1S(=O)(=O)c1cccc2cccnc12 (stereo unspecified) | -2.31% (inactive)
30 | COc1cc([N+](=O)[O-])cc(C=NNC(=O)c2ccc(C)nc2)c1O | 79.7% (inactive)
31 | Nn1c(SCC(=O)NC2CCCCC2)nnc(CCC(=O)O)c1=O | -5% (inactive)
32 | O=C(NCCn1nc(C(F)(F)F)c2c1CCCC2)c1c(F)cccc1Cl | -4% (inactive)
33 | O=S(=O)(Nc1ccc2[nH]ncc2c1)c1ccccc1Cl | 1.19% (inactive)
34 | Cc1nc2ccccc2c(=O)n1-c1ccc(F)c(NC(=O)c2ccccc2Cl)c1 | 3% (inactive)
35 | CS(=O)(=O)N1CCC[C@H]1C(=O)Nc1nc(-c2ccccn2)cs1 | 75% (active)
36 | Cc1c(S(=O)(=O)CCNC(=O)NCc2cccs2)c2ccccc2n1C | -1% (inactive)
37 | O[C@H](c1ccncc1)c1c(-c2ccccc2)[nH]c2ccccc12 | 2% (inactive)
38 | CS(=O)(=O)N1CCCC(C(=O)Nc2nc(-c3nc4ccccc4s3)cs2)C1 (stereo unspecified) | -20% (inactive)
39 | O=C(CSc1ncc(-c2cccc(Br)c2)o1)NCc1ccc2c(c1)OCO2 | -4% (inactive)
40 | COc1ccc(OC)c(NC(=O)c2ccc(S(=O)(=O)NC3CC3)cc2)c1 | 16% (inactive)
41 | O=C(c1ccc(OC(F)(F)F)cc1)N1CC(S(=O)(=O)C2CCCCC2)C1 | -1% (inactive)
42 | O=C(COc1ccc(F)cc1)Nc1ccc2c(c1)N(C(=O)c1ccco1)CC2 | 0% (inactive)
43 | CCn1nccc1C(=O)Nc1ccc(-c2nc3ccccc3o2)cc1 | 83% (active)
44 | COc1cc(Nc2ccc(NS(=O)(=O)c3ccccc3Cl)cc2)nc(C)n1 | 5% (inactive)
45 | Cc1cccc(NC(=O)Nc2ccc(Nc3ccc(-n4cccn4)nn3)cc2)c1C | 66% (active) and 33% (inactive)
46 | CCOC(=O)c1ccc(NC(=O)c2cc(=O)[nH]cn2)cc1 | -18% (inactive)
